Laboratory results reported in paper PMC7819943, “Rice protein-binding microarrays: a tool to detect cis-acting elements near promoter regions in rice”.
In all, about 35,000 sequences were measured (“fluorescence intensity (a.u.)”: median about 10,000, highest 2% from about 52,000 on). The entries come from a sample that favours the highest values as a whole.

biological target: T1, OsWOX13 (Oryza sativa, UniProt Q5QMM3 1-267); assay: protein-binding microarray (RPBM); PBS, 2% BSA, 51.3 ng/ul salmon testes DNA, 50 uM zinc acetate, 200 nM TF, 25 C, 1 h; high values mean tight binding; details: protein: recombinant; tags: N-terminal polyhistidine and DsRed monomer fusion (pET32a); label: CyDye5-dUTP incorporated in the synthesized complementary strand; 3' TTTTT single-stranded linker to array surface; dsDNA, one strand shown
T1 sequence: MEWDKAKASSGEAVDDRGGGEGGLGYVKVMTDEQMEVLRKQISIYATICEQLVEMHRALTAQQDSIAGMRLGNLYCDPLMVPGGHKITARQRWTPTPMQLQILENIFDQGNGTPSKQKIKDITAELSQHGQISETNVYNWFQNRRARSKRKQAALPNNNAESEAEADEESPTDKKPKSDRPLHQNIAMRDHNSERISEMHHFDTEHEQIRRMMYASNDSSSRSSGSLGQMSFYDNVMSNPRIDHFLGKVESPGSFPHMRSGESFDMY
How it was run: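 For the binding signal, per-feature fluorescence intensity was read in arbitrary units on an Axon 4000B scanner. Before scanning, a 2% BSA-blocked custom Agilent array made double-stranded with Cy5-dUTP was washed after 1 h at 25 °C with 200 nM protein and 50 µM zinc acetate. The proteins were Ni–NTA-purified transcription factors with N-terminal polyhistidine and DsRed fusions, expressed in E. coli BL21-CodonPlus.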

First: TTGATTGGATAATTTTGTGGTTTGGGAAGAAATGGTGATGCGGAGTCACCTAGTGCAG
Second: TTGCAATTGCCAATTTCTTTATTATATTGTTGGTTTAACTCGGAGTCACCTAGTGCAG
The binding signal of the first is higher: 64000 fluorescence intensity (a.u.) for the first, 16700 fluorescence intensity (a.u.) for the second.

First: AGTTTGGATTTTGGTTGAAATTGAAGATAATGTGACTGAACGGAGTCACCTAGTGCAG
Second: TGCTTGCTTGCTTGGTTTGATTGGTGGAGGTGGGAGGAGTCGGAGTCACCTAGTGCAG
The binding signal of the first is lower: 3240 fluorescence intensity (a.u.) for the first, 3920 fluorescence intensity (a.u.) for the second.

First: CATTGATTTTGTTTTATTATTTTGGTTGGTGGTGCCGTGTCGGAGTCACCTAGTGCAG
Second: TGGAAGTCAAGTCACTAATTGGAAGAAGATGGTGATAATGCGGAGTCACCTAGTGCAG
The binding signal of the first is higher: 39100 fluorescence intensity (a.u.) for the first, 16600 fluorescence intensity (a.u.) for the second.

Going from “CCTAATTTGCGTGATTGGATTGGTTGGTTGTGTTGTAATGCGGAGTCACCTAGTGCAG” to “GCTTAATTAGCTTGTATTTAGTTGGTTAATTTAGTGTTGTCGGAGTCACCTAGTGCAG”, the binding signal falls from 65000 fluorescence intensity (a.u.) to 43600 fluorescence intensity (a.u.).

First: GACACTGGGTAAATTATTCAATTCTAACTAAATTATATGACGGAGTCACCTAGTGCAG
Second: TCGATAAATTGAGGAGACCAAAATTCACGAAATCAACATACGGAGTCACCTAGTGCAG
The binding signal of the first is lower: 4590 fluorescence intensity (a.u.) for the first, 7550 fluorescence intensity (a.u.) for the second.

First: AGCTGTTCCAATTATGAACTCACTAACTTTACATAGAGGTCGGAGTCACCTAGTGCAG
Second: ACAGTTCCTTTGTGCCAATCATTGAACCCGGGAATGCTGGCGGAGTCACCTAGTGCAG
The binding signal of the first is lower: 3650 fluorescence intensity (a.u.) for the first, 4780 fluorescence intensity (a.u.) for the second.

First: TATGAATGACATATAAACAGATAATCGTGTTCACCGAATGCGGAGTCACCTAGTGCAG
Second: TCTGATAGCTTGTGAGGGTTTCATTCATCCTCTGCTAGTGCGGAGTCACCTAGTGCAG
The binding signal of the first is higher: 20900 fluorescence intensity (a.u.) for the first, 6630 fluorescence intensity (a.u.) for the second.

First: GTCTTCAAATTATATTAGTTATAACTATAGTTCACACAATCGGAGTCACCTAGTGCAG
Second: TCAGCTAATCAGCTAACTGGTCCTTTTCCTACTTCCCTTGCGGAGTCACCTAGTGCAG
The binding signal of the first is lower: 4610 fluorescence intensity (a.u.) for the first, 8010 fluorescence intensity (a.u.) for the second.

Compared with “GGGGATTGGGAGTTTATACAAGGGAATTGATGGTGAGATTCGGAGTCACCTAGTGCAG”, “TTAAGATAGAGGAAACATTGATTGTATGCATGCTATATATCGGAGTCACCTAGTGCAG” is lower in binding signal: 21000 fluorescence intensity (a.u.) for the first, 3750 fluorescence intensity (a.u.) for the second.

Going from “GCTAATTTATACAATAGTTGCTTACTATAGAATTAATGCACGGAGTCACCTAGTGCAG” to “GCATAGATTATTATGCAGAAAGTTCATGTATATGACCAGCCGGAGTCACCTAGTGCAG”, the binding signal falls from 27200 fluorescence intensity (a.u.) to 6640 fluorescence intensity (a.u.).

Compared with “ACACCAATTGAACATTTGGATGTAAACATTAGGGATGCTGCGGAGTCACCTAGTGCAG”, “ATATGATTAATATTTTATGCGATTAATATTTTATGCGTGACGGAGTCACCTAGTGCAG” is higher in binding signal: 3400 fluorescence intensity (a.u.) for the first, 41400 fluorescence intensity (a.u.) for the second.

Compared with “TGTTAGATGATAAAACATGATTAATATTTTATGCGTGACTCGGAGTCACCTAGTGCAG”, “TGTGATTAGTTCTAATTTAATATAGCAAGAACTAGTGGATCGGAGTCACCTAGTGCAG” is higher in binding signal: 8120 fluorescence intensity (a.u.) for the first, 53800 fluorescence intensity (a.u.) for the second.

Going from “ACCAATATATATATACTAATTAAATTTGTGGAACTTGGATCGGAGTCACCTAGTGCAG” to “GCAGTCCATTAACACGTGATTAATTAAGTATTAGTTAATTCGGAGTCACCTAGTGCAG”, the binding signal rises from 4420 fluorescence intensity (a.u.) to 21800 fluorescence intensity (a.u.).

Compared with “AGTTAGTGATTATATGATTAATCTATGGTCCAAATTATCTCGGAGTCACCTAGTGCAG”, “ATGATTAATTATTATTTTAGTGATATGCGATATACTCGTGCGGAGTCACCTAGTGCAG” is higher in binding signal: 23900 fluorescence intensity (a.u.) for the first, 65000 fluorescence intensity (a.u.) for the second.

First: TTGCTAATGACGGATTAATTAGGCTTAATAAATTCGTCTCCGGAGTCACCTAGTGCAG
Second: CCTAATTAAGTGGATTTTAGTTTTATATATTATTTAACTTCGGAGTCACCTAGTGCAG
The binding signal of the first is higher: 33900 fluorescence intensity (a.u.) for the first, 25700 fluorescence intensity (a.u.) for the second.

First: AGTTAATTAATTAGTCCATCCAAGGAAGGAGTATATGATTCGGAGTCACCTAGTGCAG
Second: CATTTGCTAATGACGGATTAATTAGGGTTTATAAATTCGTCGGAGTCACCTAGTGCAG
The binding signal of the first is higher: 55800 fluorescence intensity (a.u.) for the first, 24400 fluorescence intensity (a.u.) for the second.

Going from “GAGCCTAATTAATTCGTGATTAGCCTAATGACGGATTAATCGGAGTCACCTAGTGCAG” to “GGTAGTACTTAATTAATCACGCGCTAATAGACCGCTCTGTCGGAGTCACCTAGTGCAG”, the binding signal falls from 57400 fluorescence intensity (a.u.) to 22600 fluorescence intensity (a.u.).

Going from “TCGTATTTATGGCTAATTATTATTTCAGTGGTAGACGATTCGGAGTCACCTAGTGCAG” to “TACACTAATTAATTAAGCATTAATCGTGGGAAGAGTAACGCGGAGTCACCTAGTGCAG”, the binding signal rises from 6670 fluorescence intensity (a.u.) to 47000 fluorescence intensity (a.u.).

Compared with “TTGCATGTTTGTGGATTGATACATTAGATATTGATCTATCCGGAGTCACCTAGTGCAG”, “TCATGCAGTAATTAATCAGTGACAGTGAACCTTGTTAGTACGGAGTCACCTAGTGCAG” is higher in binding signal: 3540 fluorescence intensity (a.u.) for the first, 17400 fluorescence intensity (a.u.) for the second.

Compared with “AGAAAATTTAATCTTAAATATGGACATTACGAATGTACAACGGAGTCACCTAGTGCAG”, “AAAATTTGTCAATAAATATATAGGCAGTCCCGGTCCGTTCCGGAGTCACCTAGTGCAG” is higher in binding signal: 4110 fluorescence intensity (a.u.) for the first, 4490 fluorescence intensity (a.u.) for the second.

Compared with “TCCTCAATTAATTGCTGATCCTAATGCAGAGTTTCAGGTGCGGAGTCACCTAGTGCAG”, “TATCACTAATAATTTAGCTCAGTTTGACAAGACGGATATCCGGAGTCACCTAGTGCAG” is lower in binding signal: 35500 fluorescence intensity (a.u.) for the first, 4380 fluorescence intensity (a.u.) for the second.
